The values below come from PubChem BioAssay.

Each structure is given as a SMILES string. The source made the active and inactive calls. Unless noted, how the calls were made is not given here.

The nature of assay [1]: HepG2 liver cancer cell viability effects, profiling panel, resazurin fluorescence, 24 h, PK04 Diversity Set (AID 1172). Further: test concentration not given here. The conditions noted are these: higher = more signal.
Assay [2] can be described thus: basal S. cerevisiae growth modulation, no modifier, primary screen, OD600, strain BY4716, 24 h, basal condition (AID 1173). Conditions: OD600, 24 h, higher = more signal, called active from +8 up or from −8 down.
Assay [3] is described as follows: MM1S myeloma cell viability, profiling panel, resazurin fluorescence, basal, 24 h, PK04 Diversity Set (AID 1174).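 Further: MM1S multiple myeloma cell line; test concentration not given here.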 The conditions noted are these: higher = more signal, called active from +8 up or from −8 down.
The target in assay [4] is Dihydroorotate dehydrogenase (quinone), mitochondrial (Plasmodium falciparum (isolate 3D7)) (UniProt Q08210). The assay is described as follows: PfDHODH enzyme inhibitors, primary screen, biochemical, C-terminal His tag, absorbance 600 nm (AID 1175).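 Further: recombinant parasite enzyme with a five histidine tag at its C terminus; test concentration not given here.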 The conditions noted are these: DCIP absorbance 600 nm, higher = more signal, called active from +8 up or from −8 down.
Dihydroorotate dehydrogenase (quinone), mitochondrial (Plasmodium falciparum (isolate 3D7)), sequence (Q08210 whole entry, looked up): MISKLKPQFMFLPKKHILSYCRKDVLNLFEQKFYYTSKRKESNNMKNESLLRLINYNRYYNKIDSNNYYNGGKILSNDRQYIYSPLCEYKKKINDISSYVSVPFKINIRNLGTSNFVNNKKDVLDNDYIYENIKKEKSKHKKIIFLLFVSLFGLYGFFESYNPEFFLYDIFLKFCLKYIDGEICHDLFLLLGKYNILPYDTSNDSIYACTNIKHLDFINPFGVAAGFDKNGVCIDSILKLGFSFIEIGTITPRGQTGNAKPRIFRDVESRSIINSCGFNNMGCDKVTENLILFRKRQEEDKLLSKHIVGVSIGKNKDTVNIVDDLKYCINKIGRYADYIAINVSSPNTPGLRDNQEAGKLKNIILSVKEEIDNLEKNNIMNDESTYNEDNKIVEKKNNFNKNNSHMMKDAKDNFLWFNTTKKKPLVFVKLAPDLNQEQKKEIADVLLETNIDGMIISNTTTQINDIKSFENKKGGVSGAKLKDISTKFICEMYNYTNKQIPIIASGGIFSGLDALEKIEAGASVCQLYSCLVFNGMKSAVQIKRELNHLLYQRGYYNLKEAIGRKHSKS
Assay [5] is described as follows: P. aeruginosa biofilm formation inhibitors, primary screen, strain PAO1, LB-PBS medium, absorbance 600 nm (AID 1176). Further: test concentration not given here. Conditions: P. aeruginosa PAO1 growth/biofilm, A600, 12 h; higher = more signal.
Assay [6] is described as follows: S. cerevisiae RM11-1a growth modifiers, primary screen, strain RM11-1a, OD600, basal, 24 h (AID 1177).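 Further: cultures grown under basal conditions with no added stressor; test concentration not given here.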 The conditions noted are these: OD600, 24 h, higher = more signal, called active from +8 up or from −8 down.
Assay [7] in a line: E. coli acrAB mutant growth effects, primary screen, E. coli filamentation inducers, strain DRC39, OD650, 24 h (AID 1178).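 Further: growth measured as culture turbidity by optical density at 650 nm; test concentration not given here.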 The conditions noted are these: higher = more signal, called active from +8 up or from −8 down.
Assay [8] is described as follows: E. coli acrAB mutant growth effects, primary screen, E. coli filamentation inducers, strain DRC39, OD650, 48 h (AID 1179).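 Further: screen aims at cell division blockers that make cells filament.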 Conditions: E. coli DRC39 delta-acrAB growth, higher = more signal, called active from +8 up or from −8 down.
A short description of assay [9]: RPMI8226 myeloma cell viability, profiling panel, resazurin fluorescence, basal, 24 h, PK04 Diversity Set (AID 1180).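 Further: RPMI8826 multiple myeloma cell line at 5000 cells per well; test concentration not given here.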 Conditions: higher = more signal. For orientation: The colour change of resazurin is a common sign of viable cells or microbes.
Assay [10] has as its target E3 ubiquitin-protein ligase XIAP (Homo sapiens) (UniProt P98170). The assay is described as follows: XIAP binders, primary screen, biophysical, small-molecule microarray, fluorescence 635 nm (AID 1181).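 Further: score merges 667 nm emission and signal to noise over triplicate slides.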 The conditions noted are these: small-molecule microarray binding, higher = more signal.

E3 ubiquitin-protein ligase XIAP (Homo sapiens), sequence (P98170 whole entry, looked up): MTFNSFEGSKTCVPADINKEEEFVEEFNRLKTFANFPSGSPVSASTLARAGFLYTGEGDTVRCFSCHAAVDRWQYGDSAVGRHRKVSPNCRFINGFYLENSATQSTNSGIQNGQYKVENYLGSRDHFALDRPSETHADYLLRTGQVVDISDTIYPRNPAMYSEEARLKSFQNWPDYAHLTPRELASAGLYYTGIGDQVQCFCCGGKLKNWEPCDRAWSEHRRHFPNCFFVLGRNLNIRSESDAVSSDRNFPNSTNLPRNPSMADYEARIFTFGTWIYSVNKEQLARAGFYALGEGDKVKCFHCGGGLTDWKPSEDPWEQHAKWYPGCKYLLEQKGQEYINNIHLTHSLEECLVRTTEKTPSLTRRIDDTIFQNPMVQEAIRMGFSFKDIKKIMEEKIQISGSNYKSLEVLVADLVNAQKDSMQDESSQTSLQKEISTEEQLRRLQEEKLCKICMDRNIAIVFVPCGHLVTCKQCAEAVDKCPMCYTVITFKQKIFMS

With `CC1CC/C=C\[C@H]2OC34C=CCN(Cc5ccccc5)C(=O)[C@H]3N(CCCCCCO)C(=O)[C@@H]4C2C(=O)O1` (stereo not given in full), the z-score in [1] was 0.279; in assay [2], -0.885 (inactive); in assay [3], 0.507 (inactive); in assay [5], -1.06 (inactive); in assay [6] it was -0.38 (inactive); in assay [7] it was 0.608 (inactive). In addition, the results for the z-score in assay [8] and in assay [9] were 1.01 (inactive) and 1.15, respectively. Moreover, the composite z-score is 0.285 (inactive) in assay [4] and -0.0741 in assay [10].
Turning to `CC(C)C[C@@H]1NC(=O)[C@@]23C(=O)N[C@@H](Cc4ccccc4)C2[C@H](C)[C@@]2(C)O[C@H]2C3/C=C/C/C=C\CNC(=O)CNC1=O` (stereo not given in full), the z-score in [1] was -0.62; in assay [2], -1.68 (inactive); in assay [3], 0.308 (inactive); in assay [5] it was 0.437 (inactive); in [6], -0.773 (inactive); in assay [7], -0.229 (inactive). Besides, the z-score in [8] was -0.911 (inactive); in [9], -0.139. For the same molecule, the composite z-score is -0.658 (inactive) in assay [4] and -0.105 in assay [10].
Consider `C[N+](C)(C)CCCC[C@@H]1NC(=O)[C@H]2C[C@@H](C(=O)NCCCCCNC(=O)CS)[C@@H](c3cccc(OCCO)c3)N2C1=O`, for which the z-score was -0.226 in [1]; -0.307 (inactive) in [2]; 0.703 (inactive) in assay [3]; 0.298 (inactive) in assay [5]; -1.13 (inactive) in [6]; -0.133 (inactive) in [7]. In addition, the z-score in assay [8] is -0.779 (inactive); in assay [9] it was 0.401. Further, the composite z-score in [4] was -0.867 (inactive); in [10], -0.102.
Consider `NC(=O)NCC#Cc1ccc2c(c1)[C@]1(C(=O)N2)[C@H](c2ccc(OCCO)cc2)N2[C@H](c3ccccc3)[C@H](c3ccccc3)OC(=O)[C@H]2[C@@H]1C(=O)O`, for which the z-score was -0.983 in assay [1]; -0.434 (inactive) in assay [2]; 0.117 (inactive) in assay [3]; 1.01 (inactive) in [5]; -0.264 (inactive) in [6]; 0.427 (inactive) in [7]. Moreover, the figures for the z-score in [8] and in assay [9] were -0.533 (inactive) and 0.15, respectively. In addition, the composite z-score was -0.996 (inactive) in assay [4] and -0.0013 in assay [10].
For `O=C1N(CCS(=O)(=O)c2ccccc2)c2ccccc2C[C@]12N=C(c1ccc(OCCCO)cc1)O[C@@H]2c1ccccc1`, the z-score is -0.285 in assay [1]; 0.376 (inactive) in [2]; -2.11 (inactive) in [3]; 0.575 (inactive) in assay [5]; 2.74 (inactive) in assay [6]; 0.39 (inactive) in assay [7]. Also, the z-score in [8] is -0.0504 (inactive); in [9] it was -0.885. Further, the composite z-score in assay [4] is -2.58 (inactive); in assay [10], 0.311.
`CCCCCC1=C2CNC(Cc3ccccc3)(C(=O)OC)C=C2C(C)C1=O` (stereo not given): the z-score in assay [1] is -1.19; in [2], 1.36 (inactive); in assay [3], -1.79 (inactive); in [5], 0.026 (inactive); in assay [6] it was 0.546 (inactive); in [7], -0.767 (inactive). Further, the z-score in [8] is -0.217 (inactive); in assay [9] it was -1.5. Also, the composite z-score in assay [4] is -0.461 (inactive); in assay [10], -0.138.
`C=C(CCCC)/C(=C/C[C@@H](OC(C)=O)c1ccc(CO)o1)c1cnc2ccccc2c1`: the z-score in [1] was -1.53; in assay [2], -0.293 (inactive); in [3], -0.291 (inactive); in assay [5], 0.0022 (inactive); in assay [6], 0.324 (inactive); in assay [7] it was -1.1 (inactive). Also, the z-score in assay [8] is -0.856 (inactive); in assay [9], -0.521. In addition, the composite z-score is -6.85 (inactive) in assay [4] and 0.1 in [10].
With `O=C(NC1CC1)[C@@H]1c2ccccc2C(=O)N(CC23CC4CC(CC(C4)C2)C3)[C@H]1c1ccc(CO)cc1`, the z-score in assay [1] is 0.658; in [2] it was -0.498 (inactive); in assay [3] it was 0.74 (inactive); in assay [5], 0.338 (inactive); in assay [6], 0.123 (inactive); in assay [7], -0.0508 (inactive). Besides, the z-score is -0.428 (inactive) in assay [8] and 1.07 in assay [9]. Further, the values for the composite z-score in assay [4] and in assay [10] were -0.329 (inactive) and 0.141, respectively.
With `N#Cc1ccc(NN2C(C(O)C3CC=CCC3)C=CC3C(=O)N(c4ccccc4)C(=O)C32)cc1` (stereo not given), the z-score in assay [1] was -1.3; in [2] it was 0.0837 (inactive); in assay [3], -0.609 (inactive); in assay [5], 1.36 (inactive); in [6], 0.601 (inactive); in [7] it was 0.0108 (inactive). The z-score in assay [8] is 0.123 (inactive); in assay [9], -0.382. For the same molecule, the composite z-score in assay [4] is 0.0758 (inactive); in assay [10], -0.0848.
With `O=C1C2C=CC(C(O)c3cccs3)N(Nc3ccc([N+](=O)[O-])cc3)C2C(=O)N1c1ccccc1` (stereo not given), the z-score in assay [1] is 0.626; in [2], 0.348 (inactive); in assay [3], -0.125 (inactive); in assay [5], 0.89 (inactive); in [6], -0.0522 (inactive); in assay [7], -0.958 (inactive). The z-score was -0.0047 (inactive) in assay [8] and -0.182 in assay [9]. The composite z-score in assay [4] was -1.63 (inactive); in [10] it was -0.177.
With `COCCn1c(C(=O)N(C)C)cc2c1C[C@H]1CN(C(=O)c3ccccc3)[C@@](Cc3ccc(OC)cc3)(C(=O)OC)[C@@H]21`, the z-score is -0.17 in assay [1]; 1.63 (inactive) in [2]; -1.43 (inactive) in assay [3]; 0.784 (inactive) in assay [5]; 1.03 (inactive) in [6]; -0.134 (inactive) in assay [7]. Besides, the z-score was -0.289 (inactive) in assay [8] and -1.81 in assay [9]. In addition, the figures for the composite z-score in [4] and in assay [10] were -0.271 (inactive) and 0.131, respectively.
`COC(=O)[C@@]1(Cc2ccccc2)N=C(c2ccc(OCCCO)cc2)O[C@H]1c1ccccc1CN=[N+]=[N-]`: the z-score was -4.1 in assay [1]; 1.24 (inactive) in [2]; -7.62 (inactive) in assay [3]; 2.45 (inactive) in assay [5]; 2.85 (inactive) in assay [6]; 0.876 (inactive) in assay [7]. Also, the figures for the z-score in assay [8] and in assay [9] were 0.93 (inactive) and -6.42, respectively. Besides, the composite z-score in assay [4] is 0.468 (inactive); in assay [10], 0.0549.
`C=CCOC(=O)[C@H]1[C@@H]2C(=O)O[C@@H](c3ccccc3)[C@@H](c3ccccc3)N2[C@@H](c2ccc(OCCOC(=O)[C@@H]3C[C@@H]4C(=O)N[C@@H](CCCCNC(C)=O)C(=O)N4[C@@H]3c3cccc(OCCO)c3)cc2)[C@]12C(=O)Nc1ccccc12`: the z-score in assay [1] is -0.16; in assay [2], 1.19 (inactive); in assay [3] it was 0.222 (inactive); in assay [5], 2.87 (inactive); in assay [6], 1.52 (inactive); in assay [7], 0.253 (inactive). Besides, the z-score in assay [8] is 0.0636 (inactive); in [9], 0.147. In addition, the composite z-score is 0.277 (inactive) in assay [4] and 0.0623 in assay [10].
Turning to `O=C1[C@H]2C=C(I)[C@H](C[C@@H]2c2ccccc2)[C@@]12CO2`, the z-score in [1] was -0.488; in assay [2], -11.5 (active); in [3], -0.886 (inactive); in [5] it was 0.236 (inactive); in assay [6] it was -2.23 (inactive); in [7] it was -0.791 (inactive). Also, the z-score in [8] was -1.24 (inactive); in assay [9], -0.603. Besides, the composite z-score in assay [4] is -0.376 (inactive); in assay [10] it was -0.223.
Turning to `N#Cc1ccc(-c2cccc(=O)o2)cc1`, the z-score is -0.518 in [1]; -0.923 (inactive) in assay [2]; 0.141 (inactive) in assay [3]; 0.0767 (inactive) in [5]; 0.719 (inactive) in assay [6]; -1.1 (inactive) in assay [7]. The z-score in [8] was -0.0301 (inactive); in [9], -0.389. The composite z-score in [4] was -0.578 (inactive); in [10] it was -0.0085.
For `COCCCNC(=O)[C@@H]1c2ccccc2C(=O)N(Cc2ccc(OC(F)(F)F)cc2)[C@H]1c1ccc(CO)cc1`, the z-score in assay [1] is 0.201; in assay [2] it was 0 (inactive); in assay [3] it was -0.148 (inactive); in [5], 0.801 (inactive); in assay [6], -1.06 (inactive); in assay [7] it was 0.454 (inactive). Moreover, the z-score was -0.34 (inactive) in assay [8] and 0.116 in assay [9]. In addition, the figures for the composite z-score in [4] and in [10] were 0.228 (inactive) and -0.219, respectively.
For `O=C1OCCC=C[C@H]2OC34C=CCN(c5ccc6ccccc6c5)C(=O)[C@H]3N(CCO)C(=O)[C@@H]4C12` (stereo not given in full), the z-score was 0.523 in assay [1]; -0.783 (inactive) in assay [2]; -1.23 (inactive) in [3]; 0.345 (inactive) in assay [5]; 0.0789 (inactive) in assay [6]; -1.26 (inactive) in [7]. The z-score in [8] is -1.42 (inactive); in [9] it was -0.796. Also, the values for the composite z-score in [4] and in [10] were -3.6 (inactive) and -0.248, respectively.
